Screening data deposited in PubChem BioAssay by The Scripps Research Institute Molecular Screening Center.
Hits are enriched below; roughly 3% of the tested compounds scored in any of these assays.
PAFAH1B3 FP inh: inhibitors of human PAFAH1B3 | Q15102 | recombinant PAFAH1B3, FP-rhodamine probe, fluorescence polarization | inhibition, % at 3.39 µM | 340,000 compounds, 0.28% hits;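 active = inhibition above the screen-wide average of all tested compounds plus 3 SD, cut at about 25% in these data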
PAFAH2 FP inh: PAFAH2 (human) inhibition; 340,000 compounds, 0.99% hits; AID 492956; inhibition, % at 3.39 µM; recombinant PAFAH2, FP-rhodamine activity probe, fluorescence polarization; Q99487;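 active = inhibition above the mean over all tested compounds plus 3 SD, cut at about 30% in these data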;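 also: inhibitors block probe labeling of enzyme so polarization drops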
CTSL1 counter: blocks F. hepatica cathepsin L1 in PFM18AAP counter-screen; inhibition, % at 5.96 µM; 300,000 compounds, 0.49% hits; AID 1906; recombinant F. hepatica cathepsin L1, Z-Leu-Arg-MCA fluorescence;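 active = inhibition above the mean of all tested compounds plus 3 SD, set per screening campaign, cut at about 17% in these data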
pPAFAH inh: inhibitors of human plasma PAF acetylhydrolase (pPAFAH); 330,000 compounds, 1.5% hits; recombinant pPAFAH, FP-rhodamine probe fluorescence polarization; AID 463082; inhibition, % at 3.39 µM;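 active = inhibition above the mean inhibition across the screen plus 3 SD, cut at about 25% in these data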;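 also: inhibitors block binding of the rhodamine activity-based probe so polarization drops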
Target sequence (Q13093 whole entry, looked up): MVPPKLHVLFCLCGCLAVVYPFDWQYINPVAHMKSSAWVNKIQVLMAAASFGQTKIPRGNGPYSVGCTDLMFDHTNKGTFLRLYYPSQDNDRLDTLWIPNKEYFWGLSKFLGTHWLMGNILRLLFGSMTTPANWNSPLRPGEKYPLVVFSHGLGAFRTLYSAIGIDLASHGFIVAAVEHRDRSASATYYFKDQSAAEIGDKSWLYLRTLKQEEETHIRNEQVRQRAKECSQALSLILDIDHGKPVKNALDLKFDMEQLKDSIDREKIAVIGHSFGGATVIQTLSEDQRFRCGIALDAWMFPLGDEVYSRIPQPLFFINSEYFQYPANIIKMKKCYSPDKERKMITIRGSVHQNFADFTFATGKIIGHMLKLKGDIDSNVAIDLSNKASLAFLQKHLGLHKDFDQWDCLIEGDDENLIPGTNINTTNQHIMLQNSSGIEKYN
PP5 inh: inhibitors of human protein phosphatase 5 (PP5); P53041; purified PP5c, OMFP substrate fluorescence; inhibition, % at 6.7 µM; 320,000 compounds, 0.18% hits;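 active = inhibition above the campaign's mean inhibition across all tested compounds plus 3 SD, cut at about 9.5% in these data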
PAFAH1B2 inh: blocks human PAF acetylhydrolase 1b catalytic subunit 2 | P68402 | recombinant PAFAH1B2, FP-rhodamine activity probe, fluorescence polarization | inhibition, % at 3.39 µM | 340,000 compounds, 1.2% hits | AID 492953;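 active = inhibition above the mean of all tested compounds plus 3 SD, cut at about 24% in these data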
Target sequence (P68402 whole entry, looked up): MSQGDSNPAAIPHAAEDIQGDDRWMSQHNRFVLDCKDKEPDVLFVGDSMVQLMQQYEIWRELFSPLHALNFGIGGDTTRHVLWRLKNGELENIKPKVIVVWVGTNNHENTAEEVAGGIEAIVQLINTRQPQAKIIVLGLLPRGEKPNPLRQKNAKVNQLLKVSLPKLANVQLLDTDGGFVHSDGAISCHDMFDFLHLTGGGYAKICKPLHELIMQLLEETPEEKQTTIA
PAFAH2 confirm: PAFAH2 (human) inhibition, confirmed; shares compounds with PAFAH2 FP inh; recombinant PAFAH2, FP-rhodamine activity probe, fluorescence polarization; inhibition, % at 3.39 µM; 2,300 compounds, 65% hits; AID 493030;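 active = mean inhibition over three repeats above a set limit taken from the earlier primary screen, cut at about 30% in these data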;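 also: inhibitor blocks binding of rhodamine activity probe so polarization falls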
Each line names hits and unclear results; the compound was inactive in the other large screens (follow-up assays come after a bar, where shown).

CCC(C)c1ccc(S(=O)(=O)N2CCN(CC(O)COCC3CCCO3)CC2)cc1 (configuration not stated)	none (no result: CTSL1 counter, pPAFAH inh, PP5 inh)
O=C(O)C1C2CC(C(Br)C2Br)C1C(=O)O (configuration not stated)	none (no result: CTSL1 counter, pPAFAH inh, PP5 inh)
Cc1ccc2[nH]c(O)c(N=Nc3nc4ccccc4s3)c2c1	PAFAH2 FP inh 55 | PAFAH2 confirm 36
O=C(CCNC(=O)c1ccccc1Cl)NCCC1=CCCCC1	none
NS(=O)(=O)c1ccc(CNS(=O)(=O)c2ccc3c(c2)OCCO3)cc1	none
COc1ccccc1/C=C/c1nc2ccc(OC(C)=O)cc2c(=O)o1	PAFAH2 FP inh 78 | PAFAH2 confirm 67
CC(C)CN(C(=O)C1=NN(c2ccccc2)C(=O)CC1)c1c(N)n(Cc2ccccc2)c(=O)[nH]c1=O	none (no result: CTSL1 counter)
COc1ccccc1C/C(N)=N/OC(=O)c1ccc2c(c1)OCO2	PAFAH2 FP inh 77 | PAFAH2 confirm 79
COc1ccc(C2=NN(C(=O)CSc3nnc(-c4ccccc4F)o3)C(c3ccco3)C2)cc1 (configuration not stated)	none
O=C1NC(=S)S/C1=C\C=C\c1ccc([N+](=O)[O-])o1	PAFAH2 FP inh 42.8 (no result: CTSL1 counter, pPAFAH inh, PP5 inh) | PAFAH2 confirm inactive
O=C(OCc1nnc(-c2ccc([N+](=O)[O-])cc2)o1)c1ccc(F)c(S(=O)(=O)N2CCOCC2)c1	PAFAH2 FP inh 30.1 (no result: CTSL1 counter, pPAFAH inh, PP5 inh) | PAFAH2 confirm inactive
Cc1ccc(C)c(SCC(=O)NNC(=O)c2csc(N3CCOCC3)n2)c1	PAFAH2 FP inh 30 | PAFAH2 confirm 31
COc1cccc(C(=O)O/N=C2\CCS(=O)(=O)c3sccc32)c1	PAFAH2 FP inh 70 | PAFAH2 confirm 37
OC(CNCC(c1ccc(Cl)cc1Cl)c1c[nH]c2ccccc12)c1ccccc1 (configuration not stated)	none
Cc1csc(=Nc2c(C)n(C)n(-c3ccccc3)c2=O)n1-c1ccccc1	none
Cc1ccc(C(=O)OCC(=O)Nc2nc(-c3ccccc3)cs2)cc1NC(=O)c1ccco1	none
CC(CCc1ccccc1)NC(=O)COC(=O)c1cccs1 (configuration not stated)	PAFAH2 FP inh 60 | PAFAH2 confirm 44
CCN(C(=O)COC(=O)CCOc1ccc(C(C)(C)C)cc1)c1c(N)n(Cc2ccccc2)c(=O)[nH]c1=O	none (no result: CTSL1 counter, pPAFAH inh, PP5 inh)
O=C(O)c1cc(-c2ccc(/C=C3/SC(=S)N(Cc4ccccc4)C3=O)o2)ccc1Cl	PAFAH2 FP inh 34 (no result: CTSL1 counter, pPAFAH inh, PP5 inh) | PAFAH2 confirm inactive
COc1ccc(Nc2nc(N)nc(CSC(=S)N3CCOCC3)n2)cc1	none
NS(=O)(=O)c1ccc(CNS(=O)(=O)c2ccc(Cl)nc2)cc1	none
OCCNCC(O)CN1c2ccccc2Sc2ccccc21 (configuration not stated)	none (no result: CTSL1 counter, pPAFAH inh, PP5 inh)
COC(=O)c1cc(CNC(=O)c2ccc(N3CCCC3)c([N+](=O)[O-])c2)ccc1OC	none
COc1cc([C@H]2Oc3cc([C@H]4Oc5cc(O)cc(O)c5C(=O)[C@@H]4O)ccc3O[C@@H]2CO)ccc1O	none
CC1=NOC(=O)/C1=C\c1ccc(-c2ccc(Cl)c(C(=O)O)c2)o1	PAFAH2 FP inh 49 (no result: CTSL1 counter, pPAFAH inh, PP5 inh) | PAFAH2 confirm 33
Cc1ccc(C)c(OCCn2cc(C(=O)O)c3ccccc32)c1	none (no result: PAFAH1B3 FP inh, PAFAH2 FP inh, PAFAH1B2 inh)
O=C(Nc1cccc(Cl)c1)c1cc(N=Nc2ccc([N+](=O)[O-])cc2Cl)ccc1O	PAFAH2 FP inh 33 | PAFAH2 confirm inactive
O=C(COC(=O)/C=C/c1ccccc1)NC1CCCC1	PAFAH2 FP inh 84 (no result: CTSL1 counter, PP5 inh) | PAFAH2 confirm 74
COC(=O)c1c(-c2c(Cl)cccc2Cl)noc1NC(=O)NN1CCCCC1	PAFAH2 FP inh 75 | PAFAH2 confirm 68
O=C(O)/C(=C\c1ccccc1OC(F)F)c1ccc(-c2ccccc2)cc1	PAFAH2 FP inh 49 | PAFAH2 confirm 40
COc1cc(/C=C/C(=O)OCC(=O)Nc2cc(S(=O)(=O)N(C)C)ccc2Cl)ccc1O	PAFAH2 FP inh 60 | PAFAH2 confirm 60
Cc1c(C(=O)N2CCC(C(N)=O)CC2)oc2ccc(Br)cc12	none
COc1ccc(-n2nc(N)c3c(=O)oc(N(C)C)nc32)cc1	PAFAH2 FP inh 54 | PAFAH2 confirm 45
COc1ccc2nc(-n3c(O)c(C4=c5ccccc5=NC4=O)[nH]c3=S)sc2c1	PAFAH2 FP inh 60 | PAFAH2 confirm 40
Cc1c(Cl)cccc1N=Cc1ccc([N+](=O)[O-])s1	PAFAH2 FP inh 71 | PAFAH2 confirm inactive
COc1ccc(OC)c(CCNC(=O)CN2C(=O)CCSc3ccccc32)c1	PAFAH2 FP inh 36 | PAFAH2 confirm inactive
COc1ccc(C(=O)NC(C)C2CC3CCC2C3)cc1 (configuration not stated)	none
COc1ccccc1CNC(=O)C1CCN(S(=O)(=O)c2ccc(-n3cnnn3)cc2)CC1	none
O=C(Nc1cccc(Cl)c1)c1ccccc1NC(=O)C1CCCCC1C(=O)O (configuration not stated)	none (no result: CTSL1 counter, pPAFAH inh, PP5 inh)
C=CCNC(=O)c1onc(CSc2ccccc2C)c1C(=O)O	PAFAH2 FP inh 36 | PAFAH2 confirm inactive
CCOC(=O)Cc1cn(C(=O)OC(C)(C)C)c2ccccc12	none (no result: CTSL1 counter)
COc1ccc(C(=O)O/N=C(\C)c2ccccc2)cc1	PAFAH2 FP inh 62 | PAFAH2 confirm 45
O=C(COC(=O)/C=C/c1ccccc1)NC1CCCCC1	PAFAH2 FP inh 76 (no result: CTSL1 counter) | PAFAH2 confirm 83
O=C(COC(=O)C12CC3CC(CC(O)(C3)C1)C2)Nc1ccc(Cl)c(S(=O)(=O)N2CCOCC2)c1	PAFAH2 FP inh 48 (no result: CTSL1 counter, PP5 inh) | PAFAH2 confirm inactive
COc1ccc(NC(=O)COC(=O)c2ccc(N3CCCC3=O)cc2)cc1OC	none
C=CCn1c(N)c(C(=O)OC(C)CC)c2nc3ccccc3nc21 (configuration not stated)	none (no result: CTSL1 counter, pPAFAH inh, PP5 inh)
N#Cc1ccc(Cl)cc1NC(=O)COC(=O)c1ccc2c(c1)OCCO2	PAFAH2 FP inh 65.9 | PAFAH2 confirm 68.4
CCCS(=O)(=O)c1c(S(=O)(=O)CCC)c2ccc(C(N)=O)cn2c1C(=O)c1ccccc1	PAFAH2 FP inh 34 (no result: CTSL1 counter, pPAFAH inh, PP5 inh) | PAFAH2 confirm inactive
COc1ccc(C(=O)CN2Cc3ccccc3C2=N)cc1	none
COCCn1c(-c2ccc(OC)cc2)c(-c2ccc(OC)cc2)oc1=O	none
COc1ccccc1C/C(N)=N/O	none
O=S(=O)(c1ccc2c(c1)CCCN2)N1CCCC2CCCCC21 (configuration not stated)	PAFAH2 FP inh 31 | PAFAH2 confirm inactive
Cc1ccc(S(=O)(=O)N2CC(C(=O)O)=CC[C@H]2c2ccc3c(c2)OCO3)cc1	none
Cc1ccn2c(=O)nc(SCC(=O)NCCc3ccccc3)nc2c1	none
Cc1ccc(C)c(NC(=O)CSc2sc3c(O)cc(=O)[nH]c3c2C#N)c1	none
N#CC1=C(N)N2C(=C(C#N)C1c1cccc(Br)c1)Nc1ccccc12 (configuration not stated)	none
O=C(COC(=O)c1ccc2ncsc2c1)Nc1cc(Cl)ccc1F	PAFAH2 FP inh 66 (no result: CTSL1 counter, pPAFAH inh, PP5 inh) | PAFAH2 confirm 60
CCN1C[C@@H]2[C@@H]3C(=O)N(C)C(=O)[C@@H]3[C@](CC)(C1=O)N2C(=O)c1ccc(C(C)(C)C)cc1	none (no result: CTSL1 counter, PP5 inh)
